This is a sample that favours compounds with a hit; in the whole collection about 12% have one here.
G9a inh: qHTS Assay for Inhibitors of Histone Lysine Methyltransferase G9a; Histone-lysine N-methyltransferase EHMT2 (Homo sapiens), Q96KQ7; G9a H3K9 monomethylation, AlphaScreen, 2 h; Potency, µM (series often up to 102 µM), for inactives: at the top dose activity, negative = inhibition, most hits filed as inhibitors; 350,000 compounds, 8.8% hits; AID 504332, 2011; note: % is set by controls: 0 for no effect and ±100 for the full control effect; nearly all actives have a fitted effect of over 75% in size
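Using a bead-based AlphaScreen, monomethylated H3K9 product from 2 h room-temperature reactions (G9a 20 nM, peptide 500 nM, SAM 20 uM) was detected with 0.5 ug/mL rabbit anti-H3K9me1 antibody.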
JMJD2A Tudor inh: qHTS Assay for Inhibitors of JMJD2A-Tudor Domain; AID 504339, 2011; Lysine-specific demethylase 4A (Homo sapiens), O75164; 390,000 compounds, 4.4% hits; Potency, µM (top dose mostly 114 µM), inactives show at the highest dose activity change, negative = inhibition, most hits filed as inhibitors; AlphaScreen JMJD2A-Tudor / H3K4me3 peptide binding; note: % is set by controls: 0 for no effect and ±100 for the full control effect; nearly all actives have a fitted effect of over 50% in size
Target sequence (O75164 whole entry, looked up, the tested form may be a part): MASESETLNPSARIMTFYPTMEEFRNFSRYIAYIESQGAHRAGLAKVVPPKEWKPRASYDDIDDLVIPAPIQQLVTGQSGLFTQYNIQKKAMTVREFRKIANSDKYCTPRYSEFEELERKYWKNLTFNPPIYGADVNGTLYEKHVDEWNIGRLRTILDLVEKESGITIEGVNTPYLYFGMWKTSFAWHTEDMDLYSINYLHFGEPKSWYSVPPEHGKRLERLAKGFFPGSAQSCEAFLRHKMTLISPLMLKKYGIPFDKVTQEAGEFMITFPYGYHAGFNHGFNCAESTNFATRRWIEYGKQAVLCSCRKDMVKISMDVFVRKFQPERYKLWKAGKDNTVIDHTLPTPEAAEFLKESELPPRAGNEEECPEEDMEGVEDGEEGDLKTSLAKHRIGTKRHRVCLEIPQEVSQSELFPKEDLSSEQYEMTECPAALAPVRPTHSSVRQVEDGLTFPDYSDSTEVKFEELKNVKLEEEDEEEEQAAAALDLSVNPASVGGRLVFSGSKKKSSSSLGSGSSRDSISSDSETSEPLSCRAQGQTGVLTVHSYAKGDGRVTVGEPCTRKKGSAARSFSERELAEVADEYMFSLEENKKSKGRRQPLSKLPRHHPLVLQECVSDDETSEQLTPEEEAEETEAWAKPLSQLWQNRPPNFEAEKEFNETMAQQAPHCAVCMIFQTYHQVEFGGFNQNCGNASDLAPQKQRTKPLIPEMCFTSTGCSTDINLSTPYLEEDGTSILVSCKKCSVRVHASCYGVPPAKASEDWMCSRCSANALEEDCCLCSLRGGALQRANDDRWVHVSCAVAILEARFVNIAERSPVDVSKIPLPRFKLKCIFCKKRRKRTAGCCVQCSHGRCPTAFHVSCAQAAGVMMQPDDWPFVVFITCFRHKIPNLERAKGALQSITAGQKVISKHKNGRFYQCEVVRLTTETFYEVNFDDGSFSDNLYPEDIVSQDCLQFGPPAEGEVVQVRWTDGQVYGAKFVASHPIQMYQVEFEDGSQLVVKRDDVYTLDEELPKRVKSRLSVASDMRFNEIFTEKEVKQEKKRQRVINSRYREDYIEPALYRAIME
HP1b binding inh: HTS for Inhibitors of HP1-beta Chromodomain Interactions with Methylated Histone Tails; AID 540317, 2011; Potency, µM (top dose mostly 114 µM), without a hit: top-dose activity change, negative = inhibition, actives largely listed as inhibitors; Chromobox protein homolog 1 (Homo sapiens), P83916; AlphaScreen HP1-beta / biotin-H3K9me3 peptide binding; 390,000 compounds, 0.56% hits; note: nearly all actives have a fitted effect of over 70% in size
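HP1-beta protein (50 nM final) preincubated 30 min at room temperature with biotinylated H3(1-18)K9me3 peptide (50 nM) in PBS pH 7.4, 0.01% Tween-20, then compound added for 30 min. AlphaScreen streptavidin donor/nickel chelate acceptor beads (10 ug/mL final), 30 min dark, luminescence read.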
PLK1 PBD block: qHTS for Inhibitors of PLK1-PDB (polo-like kinase 1 - polo-box domain): Primary Screen; Serine/threonine-protein kinase PLK1 (Homo sapiens), P53350; Plk1 PBD binding of FITC phosphopeptide, fluorescence polarization; 360,000 compounds, 2.8% hits; Potency, µM, without a hit: max response, negative = inhibition, usual class: inhibitors; note: series mostly up to about 57 µM; % is set by controls: 0 for no effect and ±100 for the full control effect; nearly all actives have a fitted effect of over 65% in size
BAZ2B block: qHTS Assay for Inhibitors of BAZ2B | Bromodomain adjacent to zinc finger domain protein 2B (Homo sapiens), Q9UIF8 | AlphaScreen BAZ2B-H3K14Ac peptide displacement | Potency, µM (top dose mostly 114 µM), without a hit: top-dose activity change, negative = inhibition, usual class: inhibitors | 360,000 compounds, 4.4% hits; note: % is set by controls: 0 for no effect and ±100 for the full control effect; nearly all actives have a fitted effect of over 60% in size
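Inhibition is scored as reduced AlphaScreen emission. The BAZ2B/b-H3(5-23)K14Ac complex (50 nM each) in PBS pH 7.4, 0.01% Tween-20 meets compound (up to 110 uM) for 30 min at RT before bead addition.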
Sfp inh: qHTS Assay for Inhibitors of Bacillus subtilis Sfp phosphopantetheinyl transferase (PPTase); 4'-phosphopantetheinyl transferase ffp (Bacillus subtilis), Q9F4F7; Biochemical Sfp PPTase activity, qHTS; Potency, µM, without a hit: largest response in the series, negative = inhibition, most hits filed as inhibitors; 310,000 compounds, 3.5% hits; AID 1490, 2009;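 note: the enzyme is Sfp with the accession as filed and its product quenches rhodamine fluorescence; 0% = enzyme reaction without inhibitor and -100% = no enzyme wells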
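Sfp 15 nM + cpd, 15 min RT; start w/ rhodamine-CoA 5 uM, BHQ-2-YbbR 12.5 uM (final); 50 mM Hepes pH 7.6, 10 mM MgCl2, 0.01% NP-40, 0.01% BSA; read 525/598 nm at 0 and 30 min.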
Active calls of the source: *; ? = inconclusive; . = no result given; ! = not confirmed by another sample; [ ] = remark or other dose. Calls come from the whole dose curve; as a rule, active = well fitted curve in the direction sought with a large enough effect; inconclusive = small, poorly fitted or top-dose-only effect, or another doubt; inactive = no such curve, though single readings can be large; an effect the other way counts as inactive or inconclusive. Potency is the fitted concentration of half-maximal effect.

SMILES	G9a inh	JMJD2A Tudor inh	HP1b binding inh	PLK1 PBD block	BAZ2B block	Sfp inh
CN1C(=O)CC2(C=CC(=O)C=C2OC(=O)c2ccccc2)c2ccccc21 (centres undefined)	.	-19%	37%	.	.	-26%
CC1CCCCN1C(=O)COC(=O)c1ccc(S(C)(=O)=O)c([N+](=O)[O-])c1 (centres undefined)	.	?	50%	.	.	.
O=C1C2C(C(=O)N1/N=C/c1cc([N+](=O)[O-])c(O)cc1O)C1C=CC2C12CC2 (centres undefined)	56µM*	50µM*	-19%	?	?	?
CCc1ccc(-n2c(CCC(=O)O)ccc2-c2ccc(F)cc2)cc1	10µM*	?	?	.	?	.
CCOc1ccc(N/C(=C(/C(Cl)=C(Cl)Cl)[N+](=O)[O-])n2cncn2)cc1	25µM*	.	.	.	8.9µM*	-29%
S=c1[nH]nc(C2CCCCC2)n1Cc1ccccc1	11µM*	35µM*	18%	-17%	-28%	-4%
CN(C)c1ccc(NC(=O)c2cccc(N3C(=O)CCC3=O)c2)cc1	40µM*	-32%	15%	-10%	-12%	-3%
COC(=O)CCC(=O)c1oc2ccc(Cl)cc2c1NC(=O)CCCN1C(=O)c2ccccc2C1=O	-16%[0.0925 µM]	-2%	16%	0%	7%	35µM*
Cc1c(C(=O)Nc2ccccc2N2CCN(C)CC2)oc2ccc(F)cc12	32µM*	?	?	-7%	-31%	.
CCc1ccc(OCC(=O)N(Cc2ccc(C(C)C)cc2)C2CCS(=O)(=O)C2)cc1 (centres undefined)	6%[59 µM]	-7%	19%	.	5%	.
CSc1ccc2nnc(-c3ccc(C)cc3)n2n1	.	-20%[57.1 µM]	20%[57 µM]	.	.	.
Cc1ccc(CC2S/C(=C(/C#N)C(=O)NCc3ccco3)N(c3ccccc3)C2=O)cc1 (centres undefined)	-7%	-4%	34%	-9%	1%	-13%
O=C(CN1C2=NCCCN2c2ccccc21)c1cccc(Br)c1	?	?	?	24µM*	6%	-23%
Cc1cc(=O)[nH]c(N/N=C/c2ccc(C)o2)n1	?	56µM*	22%	6%	-4%	?
CCCNC(=O)C1(C)CCN(Cc2ccc(-c3ccccc3)o2)C1 (centres undefined)	.	.	.	-23%	.	.
COCCN1C(=O)/C(=C/c2ccc(N3CCCC3)cc2C)SC1=S	-9%[0.501 µM]	?	-16%	28%	8.9µM*	9%
O=C(OCC(=O)N1CCN(C(=O)c2ccco2)CC1)c1cc(-c2cccc(Br)c2)nc2ccccc12	14µM*	-31%	-14%	-7%	-39%	-5%
Cn1cccc1-c1nc2ccc(NC(=O)c3ccco3)cc2[nH]1	?	?	?	1%	50µM*	10%
COc1cc(C=C2CN(C)C(=O)C2=O)ccc1O	.	.	.	-4%	.	.
CCOC(=O)C1=C(C)NC(SCC(=O)OC)=C(C#N)C1c1ccc(C(=O)OC)cc1 (centres undefined)	?	-11%	42%	-8%	-16%	56µM*
Cc1nc(C)c(-c2csc(Nc3ccc(O)cc3C)n2)s1	-1%[59 µM]	-30%	15%	27µM*	-5%	23%
C=CCn1c(SC(C)CC)nc(O)cc1=O (centres undefined)	5%	-9%	4%	-10%	-21%	9%
CO[C@H]1COC(=O)[C@@H](Cc2ccccc2)NC(=O)[C@@H](C)COC(=O)C/C=C\[C@@H]1C	.	.	.	.	.	22%
C=CCN(C(=O)CCC(=O)Nc1cc(C)on1)C(C(=O)NC(C)(C)CC)c1cccc(OC)c1OC (centres undefined)	13%	-11%	8%	-9%	-2%	5%
CCOC(=O)C1CCN(C(=O)COC(=O)c2nc3nc(C)cc(C)n3n2)CC1	-1%	2%	17%	-4%	-6%	.
SMILES	G9a inh	JMJD2A Tudor inh	HP1b binding inh	PLK1 PBD block	BAZ2B block	Sfp inh
CCn1c2ccccc2n2c(=O)c(=O)n(CC(=O)Nc3ccc(C(C)C)cc3)nc12	5%[59 µM]	-9%	35%	-5%	11%	?
COc1ccc(CN(C)CC(=O)Nc2cccc3ccccc23)cc1F	18%	-1%	29%	-1%	1%	2%
CCCCn1c(NC(=O)c2ccccc2)nc2ccccc21	70%[59 µM]	0%	53%	0%	45%	5%
OCCCNc1nc(-c2ccccc2)nc2c1oc1ccccc12	50µM*	-9%	1%	-8%	?	3%
Cc1cc(-c2cccs2)c(C#N)c(=S)[nH]1	1.6µM*	7.9µM*	20%	?	-20%	20µM*
COc1ccc(Cn2c(CCC(=O)Nc3cc(OC)c(OC)c(OC)c3)nc3cccnc32)cc1	-19%[59 µM]	-21%	-10%	.	?	.
O=C(O)C(S)C(S)C(=O)O (centres undefined)	.	50µM*	?	8.4µM*	.	.
CCOC(=O)c1ccc(N2C(=O)C3C(C2=O)C(C(=O)c2ccc(Cl)cc2)N2CCCC32)cc1 (centres undefined)	?	-33%	32%	-4%	50µM*	?
CCN(CC(=O)NC(C)C)C(=O)c1ccc(S(=O)(=O)N(C)c2ccccc2OC)cc1	13%[59 µM]	?	?	3µM*	-8%	3%
Cc1cc(C2=NNC(=NC3CC3)SC2)c(C)n1-c1c(C)n(C)n(-c2ccccc2)c1=O	?	-6%	25%	3%	-11%	?
CC1(C)CCC(=NNC(N)=S)CC1	.	0.71µM*	?	-12%	.	.
CN(C)S(=O)(=O)c1cccc(-c2csc(=Nc3ccccc3)n2CCCN2CCOCC2)c1	50µM*	50µM*	?	-6%	32µM*	-2%
COC(=O)C1=C(O)/C(=C\c2cc(C)n(-c3ccccc3C)c2C)N=C1C	20µM*	-29%	3%	-8%	79µM*	45µM*
CC(C)c1cc(C(C)C)c(S(=O)(=O)Nc2cccc3cccnc23)c(C(C)C)c1	.	-1%	.	.	.	-1%
O=C(N/N=C\c1ccncc1)c1ccccc1O	-2%	-10%	18%	-13%	-8%	0%
COc1ccc(Cc2nc3ccc(C(=O)NC(C)c4cn(C)nc4C)cc3o2)cc1 (centres undefined)	3%	-21%	52%	-12%	-17%	8%
O=C1C=C(c2ccc(O)cc2)C[C@@H](c2ccc3c(c2)OCO3)C1	15%[0.501 µM]	?	1%	-6%	4%	.

Screening data as filed in PubChem.
